Source: PubChem BioAssay
A selection: hits, their analogues and other compounds. The true share with any hit is near 11%.
AmpC no deterg = AmpC beta-lactamase inhibition without detergent | P00811 | Potency, µM (doses to about 57.1 µM), inactives show at the highest dose activity change, negative = inhibition, most hits filed as inhibitors | AmpC nitrocefin hydrolysis, absorbance 480 nm, 0.0001% Triton | hit rate 0.52% among 330,000;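 also: plate controls were no compound for no effect and no enzyme for full effect; nearly all actives have a fitted effect of over 20% in size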
Target sequence (P00811 whole entry, looked up): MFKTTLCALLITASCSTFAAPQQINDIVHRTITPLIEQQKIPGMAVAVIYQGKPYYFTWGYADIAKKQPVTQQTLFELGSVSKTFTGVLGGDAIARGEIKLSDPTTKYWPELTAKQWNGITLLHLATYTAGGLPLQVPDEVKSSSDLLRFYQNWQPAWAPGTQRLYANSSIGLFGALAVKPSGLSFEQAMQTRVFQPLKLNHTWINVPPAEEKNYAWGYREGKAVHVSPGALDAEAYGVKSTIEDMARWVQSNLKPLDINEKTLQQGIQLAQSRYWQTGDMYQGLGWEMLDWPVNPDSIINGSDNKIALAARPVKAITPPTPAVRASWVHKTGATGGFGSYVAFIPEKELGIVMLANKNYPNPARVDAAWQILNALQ
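20 mM phosphate pH 7.0 + 0.01% (detergent screen) or 0.0001% Triton X-100; 5.3 nM AmpC reagent; cpd preinc 15 min RT; nitrocefin (800 uM stock) to start; A480 q20 s × 4 min; Activity was normalised to no-enzyme and no-compound control wells.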
AmpC detergent = blocks E. coli AmpC beta-lactamase in detergent assay | P00811 | hit rate 0.041% among 370,000 | AmpC hydrolysis of nitrocefin, absorbance 480 nm, 0.01% Triton | Potency, µM (titrated, usually from 114 µM), inactives show at the top dose activity change, negative = inhibition, usual class: inhibitors;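 also: 0% = no-compound wells and -100% = no-enzyme wells; nearly all actives have a fitted effect of over 25% in size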
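20 mM phosphate pH 7.0 + 0.01% (detergent screen) or 0.0001% Triton X-100; 5.3 nM AmpC reagent; cpd preinc 15 min RT; nitrocefin (800 uM stock) to start; A480 q20 s × 4 min; Activity was normalised to no-enzyme and no-compound control wells.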
AMA1 RON2 block = disrupts binding of P. falciparum AMA1 to RON2; AlphaScreen AMA1-biotinylated RON2 peptide binding; Potency, µM (titrated, usually from 58.2 µM), without a hit: at the top dose activity change, negative = inhibition, most hits filed as inhibitors; hit rate 0.2% among 360,000;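 also: 0% = vehicle wells and -100% = peptide control; nearly all actives have a fitted effect of over 45% in size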
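AMA1 (3D7) with his tag at 25 nM final met compounds first, then biotinylated RON2 peptide at 25 nM; detection used donor plus acceptor beads, 10 µg/mL apiece, read by AlphaScreen after 30 min at room temperature.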
Pf growth 96h = P. falciparum growth inhibition at 96 hour, primary screen for plastid delayed-death inhibitors; P. falciparum luciferase reporter growth, 96 h; Potency, µM (doses to about 28.7 µM), without a hit: at the highest dose activity change, negative = inhibition, actives largely listed as inhibitors; hit rate 6.9% among 320,000; AID 504834
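Delayed-death screen, second-generation endpoint: infected erythrocytes, 2% hematocrit, 0.05% parasitemia final; 96 hours at 37 C, 5% CO2; luciferase detection reagent; luminescence decrease equals reduced growth.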
Pf growth 48h = P. falciparum growth inhibition at 48 hours (one generation) | Potency, µM (top dose mostly 28.7 µM), for the others: top-dose activity change, negative = inhibition, actives largely listed as inhibitors | P. falciparum luciferase growth in erythrocytes, 48 h | AID 504832 | hit rate 5.9% among 310,000
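Firefly luciferase activity from engineered P. falciparum reports growth; inhibitors lower the luminescent signal. Cultures contained 2% hematocrit erythrocytes at 0.1% final parasitemia.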
HCV inhibitor = inhibitors of hepatitis C virus infection | Potency, µM (highest dose often 41.8 µM), for the others: top-dose activity change, negative = inhibition, actives largely listed as inhibitors | AID 651820 | Huh7.5.1 HCVcc-Cre infection, luciferase reporter, 44 h | hit rate 3.4% among 340,000
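Whole-lifecycle infectious HCVcc-Cre system; cells 1,000/well, compound then virus (~0.5 moi) added 4 h after plating, 44 h culture. Luciferase read 15 sec following 15 min substrate incubation, room temp.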
The depositor's hits bear a star; u = inconclusive; x = no result given; [ ] = dose if it differs, or a comment. Calls follow the shape of the dose curve; as a rule, active = well fitted curve in the direction sought with a large enough effect; inconclusive = small, poorly fitted or top-dose-only effect, or another doubt; inactive = no such curve, though single readings can be large; an effect the other way counts as inactive or inconclusive. Unless noted, % is scaled to controls: 0 for no effect and ±100 for the full control effect; potency is read from the fitted curve at half-maximal effect.

SMILES	AmpC no deterg	AmpC detergent	AMA1 RON2 block	Pf growth 96h	Pf growth 48h	HCV inhibitor
COc1cc(-c2nc(-c3ccccc3)c(-c3cccs3)[nH]2)cc(OC)c1O	28%	-1%	u	1.9µM*	x	10µM*
C=CCN1C=C2C(=O)C(C)(OC(=O)CCC(=O)OC)C(=O)C=C2C=C1C1CC1 (stereo unspecified)	22%	1%	-5%	2.6µM*	7.4µM*	0%
Cc1nn(-c2ccccc2)c2c1cc1c(=O)[nH]c(=O)nc-1n2-c1cccc(C(F)(F)F)c1	x	2%	x	x	x	x
CCn1ccnc1CN1CCCC(C(=O)c2cc(C)c(OC)c(C)c2)C1 (stereo unspecified)	66%	1%	32%	u	12µM*	u
CC(C)CCNC(=O)Cn1cc2c(n1)CCCCC2	45µM*	u	-6%	-2%	18%	7%
COc1ccc(CCNC(=O)c2cc(C3CC3)nc3c2cnn3C(C)C)cc1	4%	-5%	13%	u	u	10µM*
COCCNC(=S)Nc1ccc2nc(N3CCCC3)cc(C)c2c1	10µM*	-1%	20%	u	u	u
COC(=O)C1=C(c2c(C)noc2C)C[C@@H]2CC[C@H]1N2C(=O)N1CCc2cc(OC)c(OC)cc2C1	156%	4%	-1%	u	15µM*	21%
COc1ccccc1N1CCN(C(=O)c2cc(-c3ccccc3)nc3c2cnn3C(C)C)CC1	x	x	-9%	x	x	x
Cc1cc(C(=O)N/N=C/c2cc(Br)cc(Br)c2OC(=O)c2ccccc2)n[nH]1	-16%	1%	x	21%	u	1%
Cc1ccccc1OCc1nnc(SCC(=O)NCc2ccccc2)n1C	12%	3%	-1%	x	-18%	11%
COc1ccc(S(=O)(=O)n2nc(C)c(S(=O)(=O)N3CCCCC3)c2C)cc1	x	21%	x	x	x	x
COc1ccccc1C1CC(c2cccs2)=NN1C(=O)CCC(=O)O (stereo unspecified)	-18%	-17%	-2%	u	-8%	-2%
Cc1ccc(NC(=O)/C(=C/c2ccco2)c2ccccc2)c(C)c1	-19%	0%	-5%	18%	x	-17%
Cc1nc2ccn(Cc3cccs3)c(=O)c2cc1C(=O)N1CCN(c2ccccc2F)CC1	x	-2%	x	x	x	x
COC(=O)CCC(=O)OC1(C)C(=O)C2=CN(CC3CC3)C(c3ccc(OC)cc3)=CC2=C(Br)C1=O (stereo unspecified)	122%	-1%	u	u	13µM*	-21%
Cc1nnc(SCC(=O)Nc2ccc(Br)cc2)[nH]c1=O	x	-1%	x	x	x	x
CCCCSC1=NN1c1nc(N)nc(C)c1CC	-15%	u	-8%	8.3µM*	x	-2%
COc1ccccc1C(=O)NC(=S)Nc1cccnc1Cl	-16%	5%	-13%	-17%	244%	11µM*
N#C/C(=C/c1ccc(Sc2nc3ccccc3[nH]2)o1)c1cccc(Br)c1	-54%	-3%	8%	-98%	x	8.9µM*
Cc1c(Cc2ccccc2)c(=O)oc2c(CN(C)C)c(O)c(Cl)cc12	164%	-5%	24%	26%	-27%	-24%
O=C(c1cc(-c2ccccn2)nc2c(Cl)cccc12)N1CCN(C(=O)C2CCCO2)CC1 (stereo unspecified)	115%	u	0%	x	-16%	16%
CCc1nc2nc(C)cc(Nc3cc(Cl)ccc3C)n2n1	x	14%	x	x	x	x
O=C(Nc1ccc(Cl)c(C(F)(F)F)c1)c1nc2ccccc2nc1N1CCCCC1	x	6%	x	x	x	x
Cc1c(NC(=S)NC(NC(=O)CC(C)C)C(Cl)(Cl)Cl)c(=O)n(-c2ccccc2)n1C (stereo unspecified)	-38%	-3%	23%	u	-15%	-8%
SMILES	AmpC no deterg	AmpC detergent	AMA1 RON2 block	Pf growth 96h	Pf growth 48h	HCV inhibitor
COc1cc(-c2nc3n(n2)C(c2ccc(F)cc2)C2=C(CCCC2=O)N3)cc(OC)c1OC (stereo unspecified)	-12%	-11%	-9%	61%	5.2µM*	u
CCOC(=O)/C=c1\s/c(=C(\C#N)C(=O)NC)n(-c2ccccc2)c1=O	-14%	-3%	16%	43%	33%	4%
CCN(CC(=O)Nc1ccc(OC)cc1)C(=O)c1ccccc1Sc1ccccc1C#N	104%	u	110%	18%	u	22µM*
OC1(c2ccccc2)CCNC2CCCCC21 (stereo unspecified)	-19%	2%	-4%	10µM*	30%	-2%
CCOC(=O)c1ccc(N2CCN(c3ccccc3F)CC2)c(NC(=O)Nc2ccccc2)c1	u	-10%	-11%	u	13µM*	-9%
CCN1CCN(c2ccc(S(=O)(=O)N3CCOCC3)cc2NC(=O)CC(NC(C)=O)c2ccccc2)CC1 (stereo unspecified)	x	x	103%	x	x	13%
O=C1CCSc2ccc(Cl)cc2N1Cc1ccccc1	-17%	u	-1%	14%	8%	20%
COc1ccc(S(=O)(=O)N2CCC(C(=O)Nc3ccccc3N3CCCC3)CC2)cc1OC	62%	u	-16%	12µM*	u	u
Cc1ccc(NC(=O)CCCCCN2C(=O)[C@@H]3Cc4ccccc4CN3C2=O)c(Cl)c1	50%	2%	-3%	u	u	13µM*
Cc1ccc(C)c(NC(=O)CN2C(=O)CSc3nc(C)cc(C)c32)c1	x	18%	x	x	x	x
C=CCNC1=C2C[C@@H](C)C[C@H](OC)[C@H](O)[C@@H](C)/C=C(\C)[C@H](OC(N)=O)[C@@H](OC)/C=C\C=C(/C)C(=O)NC(=CC1=O)C2=O	x	x	x	11µM*	0.6µM*	x
COc1ccc(CCC(=O)N2CCN(c3ccc([N+](=O)[O-])cc3)CC2)cc1OC	84%	u	-3%	u	0%	32µM*
COCCNc1nc(N)c([N+](=O)[O-])c(NCC2CCCO2)n1 (stereo unspecified)	-7%	4%	-15%	-5%	-2%	1%
CCC(=O)N1N=C2C3CCN(CC3)C2C1c1ccc(C)cc1 (stereo unspecified)	-1%	-5%	26%	4.1µM*	14%	10%
O=C(CSc1nc(SCC(=O)NCc2ccccc2)n(-c2ccccc2)n1)NCc1ccccc1	-18%	-10%	-5%	9.3µM*	x	u
Cc1ccc(S(=O)(=O)N2CCN(c3ccc(C(=O)N4CCOCC4)cc3[N+](=O)[O-])CC2)cc1	208%	-7%	5%	10µM*	-21%	-11%
COc1cc(-c2nc(-c3ccccc3)c(-c3cccs3)[nH]2)cc(OC)c1OC	83%	-6%	-7%	x	u	22µM*
c1ccc2[nH]c(CN3CCN(c4ncnc5c4oc4ccccc45)CC3)nc2c1	189%	u	3%	24%	u	-32%
Cc1ccc(C(=O)NCC(=O)OCc2cc(=O)n3nc(C4CCCCC4)sc3n2)cc1	x	-3%	x	x	x	x
